Test results reported in PubChem BioAssay (EPA / NIEHS).
Inconclusive results are not listed. Some structures have more than one record in an assay (separate samples or runs), and their calls can disagree. Active and inactive are the calls of the source. The calls were made as follows, unless noted: active = hit-call score of the fitted dose curve at least 0.9, where 1 is the maximum; inactive = score below 0.9.

tested on: not listed separately; experiment: CCTE_Shafer_MEA_acute_cross_correlation_HWHM: CCTE's Neural Acute Assay for Cross Correlation at Half Width at Half Maximum, Shafer Lab (AID 2284026);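 also: percent change per well from pre-dose baseline in spike cross-correlogram half width; hits are a decrease in cross-correlogram half width relative to DMSO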;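 as to outcome: spontaneous network firing of rat primary cortical neurons on multiwell microelectrode arrays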
Procedure, shortened: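 Percent change in cross-correlogram half width at half maximum, narrower meaning more synchrony, was derived per well from paired 40-min recordings before and during exposure to 0.03-40 uM compound in rat cortical cultures at 37 C.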

Row | SMILES | outcome | AC50
1 | O=C1NS(=O)(=O)c2ccccc21 | inactive | –
2 | CCCCC=O | inactive | –
3 | OCC(CO)(CBr)CBr | inactive | –
4 | CCC(C)c1ccccc1O (configuration not stated) | – | 8.95 µM (active)
5 | Oc1ccc(Cc2ccccc2O)cc1 | inactive | –
6 | N=C(N)c1ccc(OCCCCCOc2ccc(C(=N)N)cc2)cc1 | – | 32 µM (active)
7 | CC(=O)Nc1ccc(O)cc1 | inactive | –
8 | O=C(CCCN1CCC(O)(c2ccc(Cl)cc2)CC1)c1ccc(F)cc1 | inactive | –
9 | CCCCCCCCCCCC | inactive | –
10 | Oc1c(Cl)cc(Cl)cc1Sc1cc(Cl)cc(Cl)c1O | – | 9.62 µM (active)

molecular target: Estrogen receptor (Homo sapiens) (UniProt P03372); experiment: CCTE_Deisenroth_AIME_384WELL_LUC_Active: CCTE's 384-well Estrogen Receptor Transactivation Assay with AIME metabolic competence (ERTA luciferase; metabolism positive), Deisenroth Lab (AID 2284030; active = hit-call score of the fitted dose curve at least 0.9, where 1 is the maximum)
Sequence (P03372 whole entry, looked up): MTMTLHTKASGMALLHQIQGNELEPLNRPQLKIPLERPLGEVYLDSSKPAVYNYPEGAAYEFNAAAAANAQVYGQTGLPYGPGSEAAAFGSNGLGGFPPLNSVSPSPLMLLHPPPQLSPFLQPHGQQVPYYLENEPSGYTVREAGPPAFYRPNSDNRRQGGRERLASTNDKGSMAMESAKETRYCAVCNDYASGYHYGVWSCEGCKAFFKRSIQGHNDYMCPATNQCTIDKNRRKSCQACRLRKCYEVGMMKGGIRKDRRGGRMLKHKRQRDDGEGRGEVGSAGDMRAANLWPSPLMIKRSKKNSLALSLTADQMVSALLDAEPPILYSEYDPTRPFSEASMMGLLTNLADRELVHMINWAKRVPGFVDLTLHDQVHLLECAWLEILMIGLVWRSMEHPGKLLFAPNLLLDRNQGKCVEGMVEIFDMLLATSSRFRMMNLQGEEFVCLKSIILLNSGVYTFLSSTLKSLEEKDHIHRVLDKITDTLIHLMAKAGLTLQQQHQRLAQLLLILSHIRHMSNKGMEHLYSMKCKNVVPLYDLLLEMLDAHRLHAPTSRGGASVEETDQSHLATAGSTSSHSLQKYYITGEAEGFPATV
Procedure, shortened: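 Estrogenic luciferase signal in VM7Luc4E2 cells is measured at 24 hour, after chemicals have been preconditioned 2 hours with PB/BNF-induced rat hepatic S9 in alginate. Gain of signal is fitted relative to 17beta-estradiol, across 0.002 - 200 uM.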

Row | SMILES | outcome
11 | CCCCCCCCCC=CCC1CC(=O)OC1=O (configuration not stated) | inactive
12 | COc1cc([N+](=O)[O-])ccc1N | inactive
13 | CCCCc1ccc2ccccc2c1S(=O)(=O)O | inactive

tested on: not listed separately; experiment: CCTE_Shafer_MEA_dev_firing_rate_mean: CCTE's Neural Network Formation Assay for Mean Firing Rate, Shafer Lab (AID 2284031);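 as to AC50: curve fitted for loss of firing so AC50 reflects decreased mean firing rate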
Procedure, shortened: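 Primary rat cortical neurons on 48-well MEA plates, exposed from plating day 0 with dosing renewed on DIV 5 and 9. Mean well firing rate over active electrodes, recorded days 5, 7, 9, 12, summarised as trapezoidal AUC.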

Row | SMILES | outcome | AC50
14 | O=C1NS(=O)(=O)c2ccccc21 | inactive | –
15 | OCC(F)(F)C(F)(F)C(F)(F)C(F)(F)C(F)(F)C(F)(F)C(F)(F)C(F)(F)C(F)(F)C(F)(F)C(F)(F)F | inactive | –
16 | Nc1ccn([C@@H]2O[C@H](CO)[C@@H](O)C2O)c(=O)n1 (some centres not stated) | – | 0.471 µM (active)
17 | O=C(F)C(F)(F)C(F)(F)C(F)(F)C(=O)F | inactive | –
18 | O=CC(F)(F)C(F)(F)C(F)(F)C(F)F | inactive | –
19 | CC(C)c1c(C(=O)Nc2ccccc2)c(-c2ccccc2)c(-c2ccc(F)cc2)n1CC[C@@H](O)C[C@@H](O)CC(=O)O | – | 0.013 µM (active)
20 | O=C(F)C(F)(F)C(F)(F)C(F)(F)C(F)F | inactive | –
21 | O=C(CC(=O)C(F)(F)C(F)(F)C(F)(F)F)c1cccs1 | inactive | –
22 | CC(=O)Nc1ccc(O)cc1 | inactive | –
23 | O=C(CCCN1CCC(O)(c2ccc(Cl)cc2)CC1)c1ccc(F)cc1 | – | 0.39 µM (active)
24 | O=P(O)(O)CCC(F)(F)C(F)(F)C(F)(F)C(F)(F)C(F)(F)C(F)(F)C(F)(F)C(F)(F)F | inactive | –
25 | COC(=O)C(F)(F)C(F)(F)C(F)(F)F | inactive | –
26 | C=CC(F)(F)C(F)(F)C(F)(F)C(F)(F)F | inactive | –

tested on: not listed separately; experiment: CCTE_Shafer_MEA_dev_per_burst_spike_percent: CCTE's Neural Network Formation Assay for Percent of Spikes in a Burst, Shafer Lab (AID 2284032);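 as to AC50: fitted as a decrease in burst spike percentage below DMSO baseline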
Procedure, shortened: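 Rat primary cortical neurons on 16-electrode MEA wells, dosed from plating day 0 for 12 days with renewal on DIV 5 and 9; spikes-in-bursts percentage averaged over bursting electrodes, collapsed as AUC across days 5, 7, 9, 12; loss direction versus DMSO.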

Row | SMILES | outcome | AC50
27 | O=C1NS(=O)(=O)c2ccccc21 | inactive | –
28 | OCC(F)(F)C(F)(F)C(F)(F)C(F)(F)C(F)(F)C(F)(F)C(F)(F)C(F)(F)C(F)(F)C(F)(F)C(F)(F)F | inactive | 15 µM (active)
29 | Nc1ccn([C@@H]2O[C@H](CO)[C@@H](O)C2O)c(=O)n1 (some centres not stated) | – | 0.341 µM (active)
30 | O=C(F)C(F)(F)C(F)(F)C(F)(F)C(=O)F | inactive | –
31 | O=CC(F)(F)C(F)(F)C(F)(F)C(F)F | inactive | –
32 | CC(C)c1c(C(=O)Nc2ccccc2)c(-c2ccccc2)c(-c2ccc(F)cc2)n1CC[C@@H](O)C[C@@H](O)CC(=O)O | – | 0.00992 µM (active)
33 | O=C(F)C(F)(F)C(F)(F)C(F)(F)C(F)F | inactive | –
34 | O=C(CC(=O)C(F)(F)C(F)(F)C(F)(F)F)c1cccs1 | – | 8.19 µM (active)
35 | CC(=O)Nc1ccc(O)cc1 | inactive | –
36 | O=C(CCCN1CCC(O)(c2ccc(Cl)cc2)CC1)c1ccc(F)cc1 | – | 4.18 µM (active)
37 | O=P(O)(O)CCC(F)(F)C(F)(F)C(F)(F)C(F)(F)C(F)(F)C(F)(F)C(F)(F)C(F)(F)F | – | 4.78 µM (active)
38 | COC(=O)C(F)(F)C(F)(F)C(F)(F)F | inactive | –
39 | C=CC(F)(F)C(F)(F)C(F)(F)C(F)(F)F | inactive | –

tested on: not listed separately; experiment: CCTE_Deisenroth_AIME_384WELL_CTox_Active: Cytotoxicity Assessment (CTOX) in CCTE's 384-well Estrogen Receptor Transactivation Assay with AIME metabolic competence (metabolism positive), Deisenroth Lab (AID 2284037; active = hit-call score of the fitted dose curve at least 0.9, where 1 is the maximum;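 also: chemicals first conditioned 2 h by alginate-bound induced rat liver S9 before cells; activity means signal loss indicating cell death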)
Procedure, shortened: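 Cytotoxicity in VM7Luc4E2 breast cells, 24 hour, measured as protease-substrate fluorescence loss, after 2-hour metabolic conditioning with induced rat hepatic S9 in alginate microspheres. Concentrations 0.002 - 200 uM, 10 points, bidirectional fitting.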

Row | SMILES | AC50 | outcome
40 | COc1cc([N+](=O)[O-])ccc1N | 118 µM (active) | –
41 | OCC(CO)(CBr)CBr | – | inactive
42 | CCC(C)c1ccccc1O (configuration not stated) | – | inactive
43 | CC(=O)Nc1ccc(O)cc1 | – | inactive
44 | CCCCCCCCCCCC | – | inactive

molecular target: Estrogen receptor (Homo sapiens) (UniProt P03372); experiment: CCTE_Deisenroth_AIME_384WELL_LUC_Inactive: CCTE's 384-well Estrogen Receptor Transactivation Assay without AIME metabolic competence (ERTA luciferase; metabolism negative), Deisenroth Lab (AID 2284038; active = hit-call score of the fitted dose curve at least 0.9, where 1 is the maximum;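 also: VM7Luc4E2 breast cells given medium preincubated 2 h with S9-free microspheres; hits raise estrogen receptor luciferase signal so potencies reflect agonists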)
Procedure, shortened: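 Metabolism-negative mode: chemicals (10-point, 0.002–200 uM) held 2 h with alginate-water microspheres, then conditioned medium applied to VM7Luc4E2 cells for 24 h. Luciferase induction referenced to 17beta-estradiol.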

Row | SMILES | outcome
45 | CCCCCCCCCC=CCC1CC(=O)OC1=O (configuration not stated) | inactive
46 | COc1cc([N+](=O)[O-])ccc1N | inactive
47 | CCCCc1ccc2ccccc2c1S(=O)(=O)O | inactive

tested on: not listed separately; experiment: CCTE_Deisenroth_AIME_384WELL_CTox_Inactive: Cytotoxicity Assessment (CTOX) in CCTE's 384-well Estrogen Receptor Transactivation Assay without AIME metabolic competence (metabolism negative), Deisenroth Lab (AID 2284039; active = hit-call score of the fitted dose curve at least 0.9, where 1 is the maximum;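 also: cell viability via live-cell protease substrate cleaved to fluorescent probe; cells exposed 24 h to medium preincubated 2 h with alginate-water beads without S9; loss of fluorescence signal means loss of viability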)
Procedure, shortened: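 Fluorescence from a live-cell protease substrate, read after 24 h in VM7Luc4E2 cells, indicated viability. Test medium came from a 2 h AIME step without hepatic S9 (alginate-water microspheres); concentrations spanned 0.002 - 200 uM, single technical replicate per run.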

Row | SMILES | outcome | AC50
48 | CCCCCCCCCC=CCC1CC(=O)OC1=O (configuration not stated) | inactive | –
49 | COc1cc([N+](=O)[O-])ccc1N | – | 100 µM (active)
50 | CCC(C)c1ccccc1O (configuration not stated) | – | 0.00093 µM (active)
51 | CCCCc1ccc2ccccc2c1S(=O)(=O)O | inactive | –
52 | CCCCCCCCCCCC | – | 100 µM (active)

tested on: not listed separately; experiment: CCTE_Shafer_MEA_dev_active_electrodes_number: CCTE's Neural Network Formation Assay for Number of Active Electrodes, Shafer Lab (AID 2284040; active = hit-call score of the fitted dose curve at least 0.9, where 1 is the maximum;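 as to AC50: potency for loss of active electrodes versus DMSO so lower counts are hits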)
Procedure, shortened: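 Primary rat cortical neurons on 16-electrode MEA wells, exposed from day 0 through day 12 with compound renewed at DIV 5 and 9 feeds. Active electrodes (mean firing ≥5 spikes/min) counted at DIV 5, 7, 9, 12; trapezoidal AUC across days, loss-of-signal versus DMSO.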

Row | SMILES | outcome | AC50
53 | O=C1NS(=O)(=O)c2ccccc21 | inactive | –
54 | OCC(F)(F)C(F)(F)C(F)(F)C(F)(F)C(F)(F)C(F)(F)C(F)(F)C(F)(F)C(F)(F)C(F)(F)C(F)(F)F | inactive | 15 µM (active)
55 | Nc1ccn([C@@H]2O[C@H](CO)[C@@H](O)C2O)c(=O)n1 (some centres not stated) | – | 0.472 µM (active)
56 | O=C(F)C(F)(F)C(F)(F)C(F)(F)C(=O)F | inactive | –
57 | O=CC(F)(F)C(F)(F)C(F)(F)C(F)F | inactive | –
58 | CC(C)c1c(C(=O)Nc2ccccc2)c(-c2ccccc2)c(-c2ccc(F)cc2)n1CC[C@@H](O)C[C@@H](O)CC(=O)O | – | 0.00981 µM (active)
59 | O=C(F)C(F)(F)C(F)(F)C(F)(F)C(F)F | inactive | –
60 | O=C(CC(=O)C(F)(F)C(F)(F)C(F)(F)F)c1cccs1 | – | 8.83 µM (active)
61 | CC(=O)Nc1ccc(O)cc1 | inactive | –
62 | O=C(CCCN1CCC(O)(c2ccc(Cl)cc2)CC1)c1ccc(F)cc1 | – | 2.33 µM (active)
63 | O=P(O)(O)CCC(F)(F)C(F)(F)C(F)(F)C(F)(F)C(F)(F)C(F)(F)C(F)(F)C(F)(F)F | – | 4.18 µM (active)
64 | COC(=O)C(F)(F)C(F)(F)C(F)(F)F | inactive | –
65 | C=CC(F)(F)C(F)(F)C(F)(F)C(F)(F)F | inactive | –
